# Experiments:
# Test in all cases: SPOT peptide array binding signal intensity (averaged, normalized) (arbitrary units (background-subtracted, floor 0; scale differs between SH3 domains)); higher = stronger binding of the SH3 domain to the peptide
# SpBzz1-D2 = target: SpBzz1-D2
# Procedure, shortened: (§1)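 E. coli BL21(DE3) was used to express GST-fused SH3 domains from four yeast species, which were then purified on glutathione Sepharose. These were incubated at 10 μg/ml in TBS-based blocking buffer overnight at 4°C on cellulose membranes carrying synthetic 15-mer peptides, in which cysteines were replaced by serines. Binding signal is the replicate average of normalized, background-subtracted spot intensity, in arbitrary units that differ between domains.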
# SpCyk3 = target: SpCyk3
# Procedure, shortened: as §1
# SpHof1 = target: SpHof1
# Procedure, shortened: as §1
# SpHof1-2 = target: SpHof1-2
# Procedure, shortened: as §1
# SpHof1-3 = target: SpHof1-3
# Procedure, shortened: as §1
# SpHse1 = target: SpHse1
# Procedure, shortened: as §1
# SpLsb1 = target: SpLsb1
# Procedure, shortened: as §1
# SpLsb4 = target: SpLsb4
# Procedure, shortened: as §1
# SpMyo1 = target: SpMyo1
# Procedure, shortened: as §1
# SpNbp2 = target: SpNbp2
# Procedure, shortened: as §1
# SpPex13 = target: SpPex13
# Procedure, shortened: as §1
# SpRvs167 = target: SpRvs167
# Procedure, shortened: as §1
# SpSla1-D1-D2 = target: SpSla1-D1-D2
# Procedure, shortened: as §1
# SpSla1-D3 = target: SpSla1-D3
# Procedure, shortened: as §1
# AgAbp1 = target: AgAbp1
# Procedure, shortened: as §1
# AgBbc1 = target: AgBbc1
# Procedure, shortened: as §1
# AgBem1-D1 = target: AgBem1-D1
# Procedure, shortened: as §1
# AgBzz1-D1 = target: AgBzz1-D1
# Procedure, shortened: as §1
# AgBzz1-D2 = target: AgBzz1-D2
# Procedure, shortened: as §1
# AgCyk3 = target: AgCyk3
# Procedure, shortened: as §1
# AgFus1 = target: AgFus1
# Procedure, shortened: as §1
# AgHof1 = target: AgHof1
# Procedure, shortened: as §1
# AgHse1 = target: AgHse1
# Procedure, shortened: as §1
# AgLsb1 = target: AgLsb1
# Procedure, shortened: as §1
# AgLsb4 = target: AgLsb4
# Procedure, shortened: as §1
# AgMyo5 = target: AgMyo5
# Procedure, shortened: as §1
# AgNbp2 = target: AgNbp2
# Procedure, shortened: as §1
# AgRvs167 = target: AgRvs167
# Procedure, shortened: as §1
# AgSho1 = target: AgSho1
# Procedure, shortened: as §1
# AgSla1-D1-D2 = target: AgSla1-D1-D2
# Procedure, shortened: as §1
# AgSla1-D3 = target: AgSla1-D3
# Procedure, shortened: as §1
# CaAbp1-D1 = target: CaAbp1-D1
# Procedure, shortened: as §1
# CaAbp1-D2 = target: CaAbp1-D2
# Procedure, shortened: as §1
# CaBbc1 = target: CaBbc1
# Procedure, shortened: as §1
# CaBem1-D1 = target: CaBem1-D1
# Procedure, shortened: as §1
# CaBzz1-D1 = target: CaBzz1-D1
# Procedure, shortened: as §1
# CaBzz1-D2 = target: CaBzz1-D2
# Procedure, shortened: as §1
# CaCyk3 = target: CaCyk3
# Procedure, shortened: as §1
# CaFus1 = target: CaFus1
# Procedure, shortened: as §1
# CaHof1 = target: CaHof1
# Procedure, shortened: as §1
# CaHse1 = target: CaHse1
# Procedure, shortened: as §1
# CaLsb1 = target: CaLsb1
# Procedure, shortened: as §1
# CaLsb4 = target: CaLsb4
# Procedure, shortened: as §1
# CaMyo5 = target: CaMyo5
# Procedure, shortened: as §1
# CaNbp2 = target: CaNbp2
# Procedure, shortened: as §1
# CaRvs167 = target: CaRvs167
# Procedure, shortened: as §1
# CaRvs167-3 = target: CaRvs167-3
# Procedure, shortened: as §1
# CaSho1 = target: CaSho1
# Procedure, shortened: as §1
# CaSla1-D1-D2 = target: CaSla1-D1-D2
# Procedure, shortened: as §1
# CaSla1-D3 = target: CaSla1-D3
# Procedure, shortened: as §1
# ScAbp1 = target: ScAbp1
# Procedure, shortened: as §1
# ScBbc1 = target: ScBbc1
# Procedure, shortened: as §1
# ScBem1-D1 = target: ScBem1-D1
# Procedure, shortened: as §1
# ScBzz1-D1 = target: ScBzz1-D1
# Procedure, shortened: as §1
# ScBzz1-D2 = target: ScBzz1-D2
# Procedure, shortened: as §1
# ScCyk3 = target: ScCyk3
# Procedure, shortened: as §1
# ScFus1 = target: ScFus1
# Procedure, shortened: as §1
# ScHof1 = target: ScHof1
# Procedure, shortened: as §1
# ScHse1 = target: ScHse1
# Procedure, shortened: as §1
# ScLsb1 = target: ScLsb1
# Procedure, shortened: as §1
# ScLsb2 = target: ScLsb2
# Procedure, shortened: as §1
# ScLsb3 = target: ScLsb3
# Procedure, shortened: as §1
# ScLsb4 = target: ScLsb4
# Procedure, shortened: as §1
# ScMyo3 = target: ScMyo3
# Procedure, shortened: as §1
# ScMyo5 = target: ScMyo5
# Procedure, shortened: as §1
# ScNbp2 = target: ScNbp2
# Procedure, shortened: as §1
# ScPex13 = target: ScPex13
# Procedure, shortened: as §1
# ScRvs167 = target: ScRvs167
# Procedure, shortened: as §1
# ScSho1 = target: ScSho1
# Procedure, shortened: as §1
# ScSla1-D1-D2 = target: ScSla1-D1-D2
# Procedure, shortened: as §1
# ScSla1-D3 = target: ScSla1-D3
# Procedure, shortened: as §1
# SpAbp1-D1 = target: SpAbp1-D1
# Procedure, shortened: as §1
# SpBbc1 = target: SpBbc1
# Procedure, shortened: as §1
# SpBzz1-D1 = target: SpBzz1-D1
# Procedure, shortened: as §1
binder,measurement,setting,value
DTFLPPPPPPPSNFE,SPOT peptide array binding signal intensity,SpBzz1-D2,6.5
same,SPOT peptide array binding signal intensity,SpCyk3,≤ 0
same,SPOT peptide array binding signal intensity,SpHof1,≤ 0
same,SPOT peptide array binding signal intensity,SpHof1-2,6.75
same,SPOT peptide array binding signal intensity,SpHof1-3,≤ 0
same,SPOT peptide array binding signal intensity,SpHse1,12.5
same,SPOT peptide array binding signal intensity,SpLsb1,≤ 0
same,SPOT peptide array binding signal intensity,SpLsb4,≤ 0
same,SPOT peptide array binding signal intensity,SpMyo1,1100
same,SPOT peptide array binding signal intensity,SpNbp2,≤ 0
same,SPOT peptide array binding signal intensity,SpPex13,≤ 0
same,SPOT peptide array binding signal intensity,SpRvs167,2
same,SPOT peptide array binding signal intensity,SpSla1-D1-D2,≤ 0
same,SPOT peptide array binding signal intensity,SpSla1-D3,≤ 0
GKFIPSRPAPKPPSS,SPOT peptide array binding signal intensity,AgAbp1,978
same,SPOT peptide array binding signal intensity,AgBbc1,1050
same,SPOT peptide array binding signal intensity,AgBem1-D1,328
same,SPOT peptide array binding signal intensity,AgBzz1-D1,46
same,SPOT peptide array binding signal intensity,AgBzz1-D2,37
same,SPOT peptide array binding signal intensity,AgCyk3,2
same,SPOT peptide array binding signal intensity,AgFus1,≤ 0
same,SPOT peptide array binding signal intensity,AgHof1,51.8
same,SPOT peptide array binding signal intensity,AgHse1,8
same,SPOT peptide array binding signal intensity,AgLsb1,218
same,SPOT peptide array binding signal intensity,AgLsb4,19
same,SPOT peptide array binding signal intensity,AgMyo5,1850
same,SPOT peptide array binding signal intensity,AgNbp2,4160
same,SPOT peptide array binding signal intensity,AgRvs167,2.83
same,SPOT peptide array binding signal intensity,AgSho1,17
same,SPOT peptide array binding signal intensity,AgSla1-D1-D2,35
same,SPOT peptide array binding signal intensity,AgSla1-D3,9.25
same,SPOT peptide array binding signal intensity,CaAbp1-D1,922
same,SPOT peptide array binding signal intensity,CaAbp1-D2,764
same,SPOT peptide array binding signal intensity,CaBbc1,1370
same,SPOT peptide array binding signal intensity,CaBem1-D1,2020
same,SPOT peptide array binding signal intensity,CaBzz1-D1,1860
same,SPOT peptide array binding signal intensity,CaBzz1-D2,808
same,SPOT peptide array binding signal intensity,CaCyk3,88.5
same,SPOT peptide array binding signal intensity,CaFus1,54.5
same,SPOT peptide array binding signal intensity,CaHof1,0.5
same,SPOT peptide array binding signal intensity,CaHse1,≤ 0
same,SPOT peptide array binding signal intensity,CaLsb1,≤ 0
same,SPOT peptide array binding signal intensity,CaLsb4,53
same,SPOT peptide array binding signal intensity,CaMyo5,24
same,SPOT peptide array binding signal intensity,CaNbp2,3600
same,SPOT peptide array binding signal intensity,CaRvs167,26.2
same,SPOT peptide array binding signal intensity,CaRvs167-3,3.25
same,SPOT peptide array binding signal intensity,CaSho1,36
same,SPOT peptide array binding signal intensity,CaSla1-D1-D2,684
same,SPOT peptide array binding signal intensity,CaSla1-D3,14.5
same,SPOT peptide array binding signal intensity,ScAbp1,127
same,SPOT peptide array binding signal intensity,ScBbc1,552
same,SPOT peptide array binding signal intensity,ScBem1-D1,1
same,SPOT peptide array binding signal intensity,ScBzz1-D1,39
same,SPOT peptide array binding signal intensity,ScBzz1-D2,25
same,SPOT peptide array binding signal intensity,ScCyk3,2
same,SPOT peptide array binding signal intensity,ScFus1,≤ 0
same,SPOT peptide array binding signal intensity,ScHof1,8.25
same,SPOT peptide array binding signal intensity,ScHse1,74
same,SPOT peptide array binding signal intensity,ScLsb1,175
same,SPOT peptide array binding signal intensity,ScLsb2,161
same,SPOT peptide array binding signal intensity,ScLsb3,508
same,SPOT peptide array binding signal intensity,ScLsb4,13.5
same,SPOT peptide array binding signal intensity,ScMyo3,3530
same,SPOT peptide array binding signal intensity,ScMyo5,3480
same,SPOT peptide array binding signal intensity,ScNbp2,5410
same,SPOT peptide array binding signal intensity,ScPex13,1460
same,SPOT peptide array binding signal intensity,ScRvs167,274
same,SPOT peptide array binding signal intensity,ScSho1,66.5
same,SPOT peptide array binding signal intensity,ScSla1-D1-D2,652
same,SPOT peptide array binding signal intensity,ScSla1-D3,156
same,SPOT peptide array binding signal intensity,SpAbp1-D1,187
same,SPOT peptide array binding signal intensity,SpBbc1,46.5
same,SPOT peptide array binding signal intensity,SpBzz1-D1,735
same,SPOT peptide array binding signal intensity,SpBzz1-D2,9.5
same,SPOT peptide array binding signal intensity,SpCyk3,5
same,SPOT peptide array binding signal intensity,SpHof1,77.5
same,SPOT peptide array binding signal intensity,SpHof1-2,33
same,SPOT peptide array binding signal intensity,SpHof1-3,94.8
same,SPOT peptide array binding signal intensity,SpHse1,180
same,SPOT peptide array binding signal intensity,SpLsb1,98.8
same,SPOT peptide array binding signal intensity,SpLsb4,600
same,SPOT peptide array binding signal intensity,SpMyo1,2900
same,SPOT peptide array binding signal intensity,SpNbp2,850
same,SPOT peptide array binding signal intensity,SpPex13,22
same,SPOT peptide array binding signal intensity,SpRvs167,90
same,SPOT peptide array binding signal intensity,SpSla1-D1-D2,≤ 0
same,SPOT peptide array binding signal intensity,SpSla1-D3,3.5
QPQRTAPKPPISAPR,SPOT peptide array binding signal intensity,AgAbp1,2
same,SPOT peptide array binding signal intensity,AgBbc1,170
same,SPOT peptide array binding signal intensity,AgBem1-D1,128
same,SPOT peptide array binding signal intensity,AgBzz1-D1,51
same,SPOT peptide array binding signal intensity,AgBzz1-D2,28
same,SPOT peptide array binding signal intensity,AgCyk3,1
same,SPOT peptide array binding signal intensity,AgFus1,11
same,SPOT peptide array binding signal intensity,AgHof1,4.75
same,SPOT peptide array binding signal intensity,AgHse1,14
same,SPOT peptide array binding signal intensity,AgLsb1,0.5
same,SPOT peptide array binding signal intensity,AgLsb4,≤ 0
same,SPOT peptide array binding signal intensity,AgMyo5,327
same,SPOT peptide array binding signal intensity,AgNbp2,1510
same,SPOT peptide array binding signal intensity,AgRvs167,1
same,SPOT peptide array binding signal intensity,AgSho1,4
same,SPOT peptide array binding signal intensity,AgSla1-D1-D2,≤ 0
same,SPOT peptide array binding signal intensity,AgSla1-D3,≤ 0
same,SPOT peptide array binding signal intensity,CaAbp1-D1,≤ 0
same,SPOT peptide array binding signal intensity,CaAbp1-D2,5
same,SPOT peptide array binding signal intensity,CaBbc1,693
same,SPOT peptide array binding signal intensity,CaBem1-D1,73
same,SPOT peptide array binding signal intensity,CaBzz1-D1,1260
same,SPOT peptide array binding signal intensity,CaBzz1-D2,420
same,SPOT peptide array binding signal intensity,CaCyk3,0.5
same,SPOT peptide array binding signal intensity,CaFus1,≤ 0
same,SPOT peptide array binding signal intensity,CaHof1,0.5
same,SPOT peptide array binding signal intensity,CaHse1,≤ 0
same,SPOT peptide array binding signal intensity,CaLsb1,0.5
same,SPOT peptide array binding signal intensity,CaLsb4,≤ 0
same,SPOT peptide array binding signal intensity,CaMyo5,7.5
